Reference: PubChem BioAssay (NCI)
The panel holds about 83,000 compounds, 20% with a hit somewhere; the sample as a whole holds those more often.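 Cells were grown in 96-well plates and exposed to the test compound at a single concentration for 48 hours; results are reported as percent growth, with values below 10 considered active.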 Unmarked numbers belong to inactive results. Activity calls are given as the source filed them.

Tested on: CCRF-CEM leukemia
Test: NCI-60 one-dose screen, 48 h (100 = growth as untreated, 0 = no growth, -100 = all killed)
Settings: 10 µM unless noted
Method: Growth inhibition of the CCRF-CEM human tumor cell line is measured as a screen for anti-cancer activity. Cells are grown in 96 well plates and exposed to the test compound for 48 hours. Compounds are tested at a single concentration, which is 10^-5 M for most compounds. The reported endpoint is percent growth (GI% or GIPRCNT), where numbers from 0 - 100% represent growth inhibition, and numbers from -100% - 0 represent cell death. For example, a value of 40 represents 60% growth inhibition. A value of 0 means no net growth occurred over the course of the experiment. A value of -40 indicates 40% of cells at the beginning of the experiment died by the end of the experiment. A value of -100 means all cells are dead at the end of the experiment.
NCI-60 Human Tumor Cell Lines Screen was performed using the standard one-dose NCI protocol, which is described in more detail at https://dtp.cancer.gov/discovery_development/nci-60/default.htm.
Compounds with GIPRCNT values below 10 were considered active. Activity score was based on GIPRCNT using the following formula: […]
Score is 0 for GIPRCNT values of 100 or above, 50 for GIPRCNT values of 0, and 100 for GIPRCNT values of -100.

SMILES | growth
COc1cc(/C=C/c2cc(/C=C/c3ccc(O)c(OC)c3)n(-c3c(C)cccc3C)c(=O)n2)ccc1O | 7.03% (active)
NC(=O)c1cc(Br)ccc1NC(=O)/C=C/c1ccccc1 | 9.57% (active)
CC1CCNC(C)C1 (stereo not given) | 94.4%
Clc1ccc2nc3nc4ccc[nH]c4cc3c2c1 | 71.4%
CCOC(=O)c1c(C)oc2ncnc(N3CCN(C(=O)COc4ccc(SC)cc4)CC3)c12 | 91.5%
CS(=O)(=O)c1ccc(-n2nc(-c3ccc(Br)cc3)c3ccccc3c2=O)cc1 | 97.1%
Cn1ncc2c(=O)nc3c(-c4ccccc4)n[nH]n3c21 | 127%
O=C1CSC(=S)N1CCc1ccc(O)cc1 | 51.1%
O=C1Nc2cc(-c3ccc(O)cc3)ccc2/C1=C/c1ccc[nH]1 | 6% (active)
Cc1cc(C)c2nc3nc(C)cc(C)c3c(N)c2c1 | 42.3%
O=C(/C=C/c1cc(CN2CCOCC2)c(O)c2ncccc12)c1cc(CN2CCOCC2)c(O)c2ncccc12 | 26.9%
CCC#CC[C@H](O)C/C=C1/C(=O)C=C[C@@H]1C/C=C\CCCC(=O)OC | -8.8% (active)
O=C1Nc2ccc(Br)cc2C12Oc1ccccc1C1CC(c3ccc(F)cc3)=NN12 (stereo not given) | 91%
CCN(CC)CCCCNc1c2ccc(Cl)cc2nc2ccc(OC)cc12 | -27.8% (active)
Cn1cc(-c2nonc2-c2cn(C)c3ccc(F)cc23)c2ccccc21 | 14.9%
COc1ccc(-c2nc3ccc(-c4nc5ccc(N6CCN(c7ccccc7)CC6)cc5[nH]4)cc3[nH]2)cc1OC | 6.07% (active)
CON1C(=O)CC[C@]2(C)[C@H]3CC[C@@H]4C([C@@]5(C)CCC(=O)O5)CC[C@@]4(C)[C@]3(C)CC[C@H]2C1(C)C (stereo not given in full) | 96.9%
COc1ccc(C2CC(c3ccc(Cl)cc3)=NN2/C=C2\SC(=S)N(NC(=O)Cc3ccccc3Nc3c(Cl)cccc3Cl)C2=O)cc1 (stereo not given) | 38.3%
CC[C@H]1OC(=O)[C@H](C)[C@@H](O[C@H]2C[C@@](C)(OC)[C@@H](O)[C@H](C)O2)[C@H](C)[C@@H](O[C@@H]2O[C@H](C)C[C@H](N(C)C)[C@H]2O)[C@](C)(O)C[C@H](C)CN(C)[C@H](C)[C@@H](O)[C@]1(C)O | 120%
c1ccc(-c2cc3n4c(-c5ccccc5)nn(-c5ccccc5)c4cnc-3n2)cc1 | 86.4%

SMILES | growth
CCc1nc(N)nc(N)c1C#CC(C)c1ccc(-c2ccncc2)cc1Cl (stereo not given) | 10.9%
C#Cc1cccc(NC(=O)c2ccccc2NC(=O)C=C)c1 | 106% [8.25 µM]
CSc1nc(Nc2cccc(NC(=O)CCl)c2)c(C#N)c(-c2cccc([N+](=O)[O-])c2)n1 | -14.4% (active)
CCN1CCC2(CC1)NC(=O)c1c(c3ccc(Cl)c(Cl)c3n1C)C2C#N (stereo not given) | 39.5%
C#CCOc1ccc2ncnc(Nc3cccc(CNC(=O)C=C)c3)c2c1 | 111% [8.25 µM]
OC(c1cc2cc(Cl)c(Cl)cc2c2cc(C(F)(F)F)ccc12)C1CCCCN1 (stereo not given) | -45% (active)
Cc1[nH]c(-c2ccc3cc[nH]c3c2)c2c1C(=O)CCCC2 | 64.7%
OCc1ccc(N2CCc3cccc(F)c3C2)cc1Cl | 96% [0.1 µM]
FC(F)(F)Oc1ccc2nc3nc4ccc[nH]c4cc3c2c1 | 75.7%
CNc1ccc(-c2cc(=O)oc3ccc(Cl)cc23)cc1 | 14.4%
COc1ccc(-c2cc(=O)c3c(OC)c4ccoc4cc3o2)cc1 | 109%
O=C1/C(=C/c2ccc(Cl)cc2)SC(=S)N1CCc1ccc(O)cc1 | 23.1%
O=C(O)c1ccc(N=CC(=O)c2ccc(-c3ccccc3)cc2)cc1 | -57.9% (active)
CCOc1cc2ncc(C#N)c(Nc3ccc(OCc4cccc(F)c4)c(Cl)c3)c2cc1NC(=O)CC1CCSS1 (stereo not given) | 9.64% (active)
COc1cc2nc(N3CCCC3)nc(NCC3CCCCC3)c2cc1OC | -9.68% (active)
COc1cc2c(cc1O)CC[C@@H]1[C@@H]2CC[C@]2(C)[C@@H](OCCN(C)C)CC[C@@H]12 | 10.3%
C#Cc1cccc(NC(=O)c2ccccc2NC(=O)CCl)c1 | 50.4% [8.25 µM]
N#CN1CC[C@H](C(=O)Nc2cc3cc(C(N)=O)ccc3cn2)C1 | 7.66% (active)
CCOC(=O)c1sc2nc(-c3cccc(OC)c3)nc(N3CCOCC3)c2c1C | 98.4%
O=C1Nc2c(ccc(Cl)c2Cl)/C1=C\c1cc(C(F)(F)F)cc(C(F)(F)F)c1 | 30.8%
